# Legend:
# [1] = target: Mast/stem cell growth factor receptor Kit (Homo sapiens) (UniProt P10721); settings: at 1 µM
# [2] = target: Mast/stem cell growth factor receptor Kit (Homo sapiens) (UniProt P10721); settings: at 10 µM
# [3] = target: Proto-oncogene tyrosine-protein kinase Src (Homo sapiens) (UniProt P12931); settings: at 1 µM
# [4] = target: Proto-oncogene tyrosine-protein kinase Src (Homo sapiens) (UniProt P12931); settings: at 10 µM
# [5] = target: Serine/threonine-protein kinase mTOR (Homo sapiens) (UniProt P42345); settings: at 1 µM
# [6] = target: Serine/threonine-protein kinase mTOR (Homo sapiens) (UniProt P42345); settings: at 10 µM
# [7] = target: Serine/threonine-protein kinase mTOR (Homo sapiens) (UniProt P42345); settings: at 1 µM; remark: listed apart in the source
# [8] = target: Serine/threonine-protein kinase mTOR (Homo sapiens) (UniProt P42345); settings: at 10 µM; remark: listed apart in the source
# [9] = target: Ribosomal protein S6 kinase beta-1 (Homo sapiens) (UniProt P23443); settings: at 1 µM
# Chain of Ribosomal protein S6 kinase beta-1 (Homo sapiens) (P23443 whole entry, looked up): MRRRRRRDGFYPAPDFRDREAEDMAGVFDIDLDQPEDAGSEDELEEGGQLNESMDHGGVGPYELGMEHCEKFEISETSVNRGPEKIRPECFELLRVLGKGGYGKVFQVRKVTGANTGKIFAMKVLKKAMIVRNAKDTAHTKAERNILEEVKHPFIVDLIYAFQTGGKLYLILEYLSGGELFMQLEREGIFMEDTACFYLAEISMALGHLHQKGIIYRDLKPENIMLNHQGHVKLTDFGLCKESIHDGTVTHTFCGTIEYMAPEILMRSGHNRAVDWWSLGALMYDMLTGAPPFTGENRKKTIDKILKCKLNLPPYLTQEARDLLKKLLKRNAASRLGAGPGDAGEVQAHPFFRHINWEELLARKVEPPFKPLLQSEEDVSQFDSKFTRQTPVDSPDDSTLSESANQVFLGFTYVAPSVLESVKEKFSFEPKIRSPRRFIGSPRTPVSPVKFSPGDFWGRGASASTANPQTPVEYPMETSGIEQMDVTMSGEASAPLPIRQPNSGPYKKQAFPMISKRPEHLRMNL
# [10] = target: Ribosomal protein S6 kinase beta-1 (Homo sapiens) (UniProt P23443); settings: at 10 µM
# [11] = target: Serine/threonine-protein kinase Nek6 (Homo sapiens) (UniProt Q9HC98); settings: at 1 µM
# Chain of Serine/threonine-protein kinase Nek6 (Homo sapiens) (Q9HC98 whole entry): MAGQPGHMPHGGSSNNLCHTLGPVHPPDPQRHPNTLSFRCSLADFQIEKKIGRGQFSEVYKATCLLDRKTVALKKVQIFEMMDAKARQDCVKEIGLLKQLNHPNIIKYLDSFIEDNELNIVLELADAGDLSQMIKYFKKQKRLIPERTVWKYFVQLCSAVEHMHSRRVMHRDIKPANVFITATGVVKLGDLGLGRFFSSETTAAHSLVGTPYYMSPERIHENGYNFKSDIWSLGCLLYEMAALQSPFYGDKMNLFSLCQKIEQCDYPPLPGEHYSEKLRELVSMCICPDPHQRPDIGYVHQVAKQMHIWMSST
# [12] = target: Serine/threonine-protein kinase Nek6 (Homo sapiens) (UniProt Q9HC98); settings: at 10 µM
# [13] = target: Serine/threonine-protein kinase Nek7 (Homo sapiens) (UniProt Q8TDX7); settings: at 1 µM
# Chain of Serine/threonine-protein kinase Nek7 (Homo sapiens) (Q8TDX7 whole entry, looked up): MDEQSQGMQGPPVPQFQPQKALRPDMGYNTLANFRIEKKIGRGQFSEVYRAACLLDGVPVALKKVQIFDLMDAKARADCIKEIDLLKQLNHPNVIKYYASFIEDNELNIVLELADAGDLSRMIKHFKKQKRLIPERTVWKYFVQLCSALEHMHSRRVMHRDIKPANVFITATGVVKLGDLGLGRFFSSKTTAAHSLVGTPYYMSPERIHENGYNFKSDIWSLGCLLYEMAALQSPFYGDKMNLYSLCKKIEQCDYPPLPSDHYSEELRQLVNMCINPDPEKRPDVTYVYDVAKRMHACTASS
# [14] = target: Serine/threonine-protein kinase Nek7 (Homo sapiens) (UniProt Q8TDX7); settings: at 10 µM
# [15] = target: T1, Serine/threonine-protein kinase NLK (Homo sapiens) (UniProt Q9UBE8); settings: at 1 µM
# T1 sequence (whole entry): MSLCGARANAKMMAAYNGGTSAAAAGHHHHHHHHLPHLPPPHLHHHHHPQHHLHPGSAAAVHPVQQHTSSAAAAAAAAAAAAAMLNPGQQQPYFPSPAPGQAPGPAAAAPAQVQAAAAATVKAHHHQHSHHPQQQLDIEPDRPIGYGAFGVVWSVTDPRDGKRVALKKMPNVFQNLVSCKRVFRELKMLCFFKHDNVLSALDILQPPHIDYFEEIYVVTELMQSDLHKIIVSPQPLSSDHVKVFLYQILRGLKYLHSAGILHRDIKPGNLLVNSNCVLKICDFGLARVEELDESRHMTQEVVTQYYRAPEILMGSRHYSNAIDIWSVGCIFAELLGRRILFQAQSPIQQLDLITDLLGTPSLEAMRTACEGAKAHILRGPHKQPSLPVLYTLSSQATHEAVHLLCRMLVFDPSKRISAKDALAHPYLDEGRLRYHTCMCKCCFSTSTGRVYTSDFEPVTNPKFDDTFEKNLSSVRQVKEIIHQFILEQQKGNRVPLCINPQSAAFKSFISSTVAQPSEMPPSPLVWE
# [16] = target: T1, Serine/threonine-protein kinase NLK (Homo sapiens); settings: at 10 µM
# [17] = target: Serine/threonine-protein kinase PAK 2 (Homo sapiens) (UniProt Q13177); settings: at 1 µM
# Chain of Serine/threonine-protein kinase PAK 2 (Homo sapiens) (Q13177 whole entry): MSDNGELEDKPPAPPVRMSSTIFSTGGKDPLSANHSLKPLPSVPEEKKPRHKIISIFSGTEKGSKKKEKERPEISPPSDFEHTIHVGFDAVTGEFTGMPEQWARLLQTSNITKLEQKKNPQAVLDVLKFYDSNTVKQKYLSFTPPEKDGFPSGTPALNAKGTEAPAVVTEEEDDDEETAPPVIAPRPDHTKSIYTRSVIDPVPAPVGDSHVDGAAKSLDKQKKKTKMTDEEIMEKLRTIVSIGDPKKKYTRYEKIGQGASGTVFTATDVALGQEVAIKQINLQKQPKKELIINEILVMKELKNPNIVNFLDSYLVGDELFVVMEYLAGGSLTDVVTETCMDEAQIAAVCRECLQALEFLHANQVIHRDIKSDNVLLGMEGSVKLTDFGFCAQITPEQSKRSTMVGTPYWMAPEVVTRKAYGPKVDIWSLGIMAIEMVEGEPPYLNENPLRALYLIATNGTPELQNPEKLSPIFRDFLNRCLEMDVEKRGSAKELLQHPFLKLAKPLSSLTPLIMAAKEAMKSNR
# [18] = target: Serine/threonine-protein kinase PAK 2 (Homo sapiens) (UniProt Q13177); settings: at 10 µM
# [19] = target: T2, Eukaryotic elongation factor 2 kinase (Homo sapiens) (UniProt O00418); settings: at 1 µM
# T2 sequence (whole entry): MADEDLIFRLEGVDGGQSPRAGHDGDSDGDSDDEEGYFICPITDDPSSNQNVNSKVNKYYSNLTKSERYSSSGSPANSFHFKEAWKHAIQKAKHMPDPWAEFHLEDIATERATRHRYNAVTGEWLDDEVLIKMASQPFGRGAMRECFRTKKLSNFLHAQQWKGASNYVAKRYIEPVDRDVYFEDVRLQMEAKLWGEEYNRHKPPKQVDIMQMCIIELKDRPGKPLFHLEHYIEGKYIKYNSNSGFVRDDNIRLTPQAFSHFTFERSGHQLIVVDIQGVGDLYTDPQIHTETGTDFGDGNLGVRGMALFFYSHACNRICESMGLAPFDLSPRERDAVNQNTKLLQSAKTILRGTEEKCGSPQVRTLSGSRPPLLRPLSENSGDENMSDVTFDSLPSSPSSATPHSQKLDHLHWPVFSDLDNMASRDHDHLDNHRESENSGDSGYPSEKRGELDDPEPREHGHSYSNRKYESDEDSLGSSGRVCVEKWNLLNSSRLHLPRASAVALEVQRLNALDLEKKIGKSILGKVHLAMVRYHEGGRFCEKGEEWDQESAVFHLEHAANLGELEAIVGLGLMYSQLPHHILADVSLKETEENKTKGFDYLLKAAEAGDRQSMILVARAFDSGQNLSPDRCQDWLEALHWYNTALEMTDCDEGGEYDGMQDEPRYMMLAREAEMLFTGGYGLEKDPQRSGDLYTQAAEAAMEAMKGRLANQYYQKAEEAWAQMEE
# [20] = target: T2, Eukaryotic elongation factor 2 kinase (Homo sapiens); settings: at 10 µM
# Chain of Proto-oncogene tyrosine-protein kinase Src (Homo sapiens) (P12931 2-536 limits assumed): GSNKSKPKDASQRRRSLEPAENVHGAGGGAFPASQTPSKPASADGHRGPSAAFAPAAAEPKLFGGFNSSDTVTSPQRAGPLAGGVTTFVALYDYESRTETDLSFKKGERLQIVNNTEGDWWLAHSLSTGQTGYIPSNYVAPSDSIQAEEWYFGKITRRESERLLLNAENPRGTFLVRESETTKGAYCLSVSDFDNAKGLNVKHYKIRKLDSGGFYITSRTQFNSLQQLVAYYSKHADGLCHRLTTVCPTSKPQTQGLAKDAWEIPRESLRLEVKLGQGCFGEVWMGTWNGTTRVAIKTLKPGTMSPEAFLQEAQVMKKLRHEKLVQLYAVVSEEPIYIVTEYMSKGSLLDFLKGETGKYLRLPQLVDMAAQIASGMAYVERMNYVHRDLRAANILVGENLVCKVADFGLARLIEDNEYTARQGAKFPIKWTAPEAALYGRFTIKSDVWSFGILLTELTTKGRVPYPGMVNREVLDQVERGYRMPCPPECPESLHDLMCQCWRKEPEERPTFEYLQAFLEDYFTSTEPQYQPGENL
# Chain of Mast/stem cell growth factor receptor Kit (Homo sapiens) (P10721 whole entry): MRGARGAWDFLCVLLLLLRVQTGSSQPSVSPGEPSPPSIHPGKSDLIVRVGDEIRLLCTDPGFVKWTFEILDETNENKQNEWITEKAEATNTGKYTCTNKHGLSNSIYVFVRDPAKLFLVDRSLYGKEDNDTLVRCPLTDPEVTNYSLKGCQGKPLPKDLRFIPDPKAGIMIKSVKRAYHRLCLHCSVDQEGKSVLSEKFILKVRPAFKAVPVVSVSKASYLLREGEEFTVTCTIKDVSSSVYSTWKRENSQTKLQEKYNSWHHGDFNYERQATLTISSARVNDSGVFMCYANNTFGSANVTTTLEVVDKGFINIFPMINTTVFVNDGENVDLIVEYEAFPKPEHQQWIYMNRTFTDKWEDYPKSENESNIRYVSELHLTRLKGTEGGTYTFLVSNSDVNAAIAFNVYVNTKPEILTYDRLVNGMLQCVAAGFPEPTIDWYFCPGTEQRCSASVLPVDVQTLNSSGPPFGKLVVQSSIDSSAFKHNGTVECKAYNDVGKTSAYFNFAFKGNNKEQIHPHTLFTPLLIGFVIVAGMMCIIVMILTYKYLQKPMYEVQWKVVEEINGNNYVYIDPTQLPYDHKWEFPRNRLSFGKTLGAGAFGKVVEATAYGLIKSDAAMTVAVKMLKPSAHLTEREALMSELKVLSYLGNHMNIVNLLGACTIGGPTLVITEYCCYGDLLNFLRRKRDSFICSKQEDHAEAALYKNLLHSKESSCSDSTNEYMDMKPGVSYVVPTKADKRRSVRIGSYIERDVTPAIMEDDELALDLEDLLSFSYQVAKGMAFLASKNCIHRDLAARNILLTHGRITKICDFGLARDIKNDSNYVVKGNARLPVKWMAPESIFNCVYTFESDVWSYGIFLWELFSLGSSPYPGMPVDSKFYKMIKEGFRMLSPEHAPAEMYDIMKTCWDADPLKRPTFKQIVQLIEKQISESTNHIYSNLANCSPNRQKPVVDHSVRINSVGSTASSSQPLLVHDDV
SMILES,residual activity [1] [%],residual activity [2] [%],residual activity [3] [%],residual activity [4] [%],residual activity [5] [%],residual activity [6] [%],residual activity [7] [%],residual activity [8] [%],residual activity [9] [%],residual activity [10] [%],residual activity [11],residual activity [12] [%],residual activity [13],residual activity [14],residual activity [15] [%],residual activity [16] [%],residual activity [17] [%],residual activity [18] [%],residual activity [19],residual activity [20] [%]
COc1ccc(C(=O)Nc2sc3c(c2C(N)=O)CCCC3)cc1OC,85,87,76,104,101,104,95,88,106,83,90% (inactive),103,87% (inactive),83% (inactive),88,90,96,90,–,–
CCN(CC)CCCCN1c2ccccc2Oc2ccc(Cl)cc21,121,107,81,109,110,110,70,98,79,90,106% (inactive),113,116% (inactive),115% (inactive),113,96,117,120,104% (inactive),131
O=C(Nc1cccc(Nc2nccc(Nc3cccc(C(F)(F)F)c3)n2)c1)C1CC1,94,46,56,12,79,83,71,84,83,62,107% (inactive),105,103% (inactive),104% (inactive),95,39,116,58,93% (inactive),101
COc1cc2ncnc(Nc3ccc(Oc4ccccc4)cc3)c2cc1OC,109,60,36,24,90,95,80,95,92,88,97% (inactive),118,97% (inactive),112% (inactive),96,82,98,87,92% (inactive),132
CNc1cc2c(Nc3cccc(Br)c3)ncnc2cn1,110,106,86,78,105,104,100,107,126,145,94% (inactive),108,94% (inactive),95% (inactive),87,45,111,99,–,–
N#C/C(=C(\N)Sc1ccc(N)cc1)c1ccccc1C(F)(F)F,115,105,125,91,87,63,118,79,68,56,113% (inactive),112,101% (inactive),90% (inactive),87,95,99,98,–,–
CO[C@@H]1[C@H](N(C)C(=O)c2ccccc2)C[C@H]2O[C@]1(C)n1c3ccccc3c3c4c(c5c6ccccc6n2c5c31)C(=O)NC4,65,39,40,24,95,103,107,83,4,1,93% (inactive),92,91% (inactive),82% (inactive),90,73,72,50,–,–
O=C(Nc1cccc(Nc2cc(Nc3cccc(C(F)(F)F)c3)ncn2)c1)C1CC1,106,100,110,64,105,105,104,102,92,110,99% (inactive),126,95% (inactive),93% (inactive),63,27,116,83,–,–
O=C(O)c1ccc2c3c1cccc3c(=O)n1c3ccccc3nc21,122,119,120,95,105,59,98,39,89,46,109% (inactive),101,114% (inactive),108% (inactive),107,72,101,95,–,–
C[C@@H](N)[C@H]1CC[C@H](C(=O)Nc2ccncc2)CC1,107,106,100,103,105,99,109,117,101,71,106% (inactive),107,111% (inactive),112% (inactive),100,101,106,104,96% (inactive),–
COc1cc2ncnc(Nc3ccc(NC(=O)c4ccccc4)cc3)c2cc1OC,–,59,83,95,88,92,97,75,67,38,103% (inactive),–,–,86% (inactive),–,97,–,89,–,–
CC(=O)O/N=C1\C(=C2\C(=O)Nc3cc(Br)ccc32)Nc2ccccc21,97,32,22,8,96,94,105,84,84,36,108% (inactive),110,98% (inactive),111% (inactive),90,80,104,100,–,–
Cc1cncc2cccc(S(=O)(=O)N3CCCN(C(=O)CN)C[C@H]3C)c12,–,–,86,96,–,–,–,–,–,–,88% (inactive),–,88% (inactive),98% (inactive),90,86,–,82,–,–
N#Cc1cnc2cnc(NCc3cccnc3)cc2c1Nc1ccc(F)c(Cl)c1,–,92,56,39,89,85,–,96,1,-1,–,–,–,–,93,89,103,90,–,–
COc1cccc(-c2cc(=O)c3ccccc3o2)c1N,114,114,113,87,92,93,86,51,119,106,114% (inactive),114,111% (inactive),106% (inactive),107,87,103,102,–,–
O=C1Nc2ccccc2/C1=C1/Nc2ccccc2/C1=N\OCCC(O)CO (stereo not given),10,1,20,-2,113,96,112,110,20,6,113% (inactive),113,104% (inactive),–,–,70,80,78,–,–

SMILES,residual activity [1] [%],residual activity [2] [%],residual activity [3] [%],residual activity [4] [%],residual activity [5] [%],residual activity [6] [%],residual activity [7] [%],residual activity [8] [%],residual activity [9] [%],residual activity [10] [%],residual activity [11],residual activity [12] [%],residual activity [13],residual activity [14],residual activity [15] [%],residual activity [16] [%],residual activity [17] [%],residual activity [18] [%],residual activity [19],residual activity [20] [%]
CN(C)CCCn1cc(C2=C(c3c[nH]c4ccccc34)C(=O)NC2=O)c2ccccc21,–,–,82,–,84,–,83,–,11,2,–,113,117% (inactive),121% (inactive),127,88,115,–,–,–
Cc1cccc(-c2[nH]c(C(C)(C)C)nc2-c2ccc3c(c2)OCO3)n1,–,–,91,102,–,–,–,–,93,65,90% (inactive),107,94% (inactive),95% (inactive),94,87,103,91,–,–
c1ccc(-c2n[nH]c3c2oc2ccccc23)cc1,16,1,86,90,88,85,–,72,–,–,94% (inactive),–,94% (inactive),–,–,85,–,–,–,–
O=C1Nc2ccc(Br)cc2/C1=C\c1cc2c([nH]1)CCCC2,66,43,73,99,116,104,110,103,84,51,104% (inactive),102,101% (inactive),102% (inactive),97,97,113,100,–,–
Nc1n[nH]c2nnc(-c3c(-c4ccccc4)nn4ccccc34)cc12,95,108,103,77,113,97,129,87,112,100,107% (inactive),98,106% (inactive),106% (inactive),–,74,98,87,–,–
N#CC(C#N)=C(N)/C(C#N)=C/c1ccc(O)cc1,–,–,83,–,–,–,–,61,66,77,–,–,–,–,–,–,88,97,–,–
Cn1nc2c3c(cccc31)C(=O)c1ccccc1-2,104,95,–,93,82,84,–,66,70,62,108% (inactive),104,107% (inactive),86% (inactive),–,87,102,98,–,–
Nc1nc(Nc2ccc(S(N)(=O)=O)cc2)nn1C(=S)Nc1c(F)cccc1F,100,66,23,1,108,89,128,94,14,11,89% (inactive),44,–,–,17,3,47,7,–,–
c1ccc(-c2n[nH]cc2-c2ccnc3ccccc23)nc1,101,107,86,90,–,–,85,102,72,58,–,–,–,–,72,27,107,88,–,–
COc1cc2ncc(-c3ccccc3)nc2cc1OC,84,24,88,95,–,–,–,–,63,47,80% (inactive),89,–,–,100,93,–,–,–,–
CCN(CC)C(=O)c1ccc(Nc2nc(OCC3CCCCC3)c3nc[nH]c3n2)cc1,33,5,62,12,–,–,–,55,58,17,–,95,98% (inactive),82% (inactive),–,–,–,–,–,–
Cc1cc(Nc2nc(-c3ccccc3)nc3ccccc23)n[nH]1,23,2,14,-2,109,–,128,–,46,10,105% (inactive),105,105% (inactive),–,–,–,–,45,–,–
COc1cc2ncnc(N3CCN(C(=O)Nc4ccc(Oc5ccccc5)cc4)CC3)c2cc1OC,37,7,95,97,107,102,98,99,–,–,91% (inactive),126,97% (inactive),113% (inactive),88,89,110,86,–,–
Nc1ccc2ncnc(NCCc3ccc(Oc4ccccc4)cc3)c2c1,114,95,110,95,–,96,112,63,81,51,105% (inactive),120,111% (inactive),117% (inactive),111,96,103,89,–,–
N#CCCc1ccc2c(c1)-c1[nH]c3ccc([N+](=O)[O-])cc3c1CC(=O)N2,–,–,46,13,116,–,–,–,–,–,–,–,–,–,–,64,62,37,–,–
